An excerpt weighted towards active compounds, which were near 3.8% of everything screened.
TGFb inhibitor = TGF-b pathway inhibition | HepG2 CAGA-GFP TGF-b/SMAD3 reporter, GFP fluorescence, 18 h; TGF-beta stimulated, 500 pg/mL final | Potency, µM (top dose mostly 46.1 µM), inactives show top-dose activity, negative = inhibition, hits mostly inhibitors | 410,000 compounds, 1.2% hits | AID 588855; also: % is scaled to controls: 0 for no effect and ±100 for the full control effect; nearly all actives have a fitted effect of over 65% in size
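Per well, imaged GFP fluorescence of HEPG2 CAGA-GFP cells gives the signal; cells get compound, then TGF-beta (500 pg/mL final), 18 h at 37 degrees C; %Activity versus -TGF-beta and +DMSO controls.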
ATXN viability = viability counter-screen for ATXN expression inhibitors | S2 cells (HEK-293 line with an ATXN2-luciferase reporter) viability, CellTiter-Fluor protease fluorescence, 24 h | Potency, µM (series often up to 56.7 µM), hits mostly cytotoxic | 400,000 compounds, 0.49% hits | AID 651635; also: nearly all actives have a fitted effect of over 40% in size
HepG2 viability = HepG2 cytotoxicity, counter-screen for TGF-b inhibitors. HepG2 CAGA-GFP viability, ATP luminescence, 18 h. Potency, µM (titrated, usually from 46.1 µM), for the others: top-dose activity change, negative = cytotoxicity, actives largely listed as cytotoxic. 410,000 compounds, 0.76% hits. AID 588856
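HepG2 CAGA-GFP cells (1000/well, DMEM with 1% FBS) received compound, then TGF-beta at 500 pg/mL final, and were incubated 18 hours at 37 degrees C. Viability was read by CellTiter-Glo luminescence. Media-only wells were set as complete cell-killing and DMSO as no toxicity.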
HT1080 IDH1KD tx = toxicity to HT-1080 IDH1 knockdown cells (counter line) | 360,000 compounds, 2% hits | Potency, µM (doses to about 46.1 µM), inactives show at the top dose activity, negative = toxicity, most hits filed as cytotoxic | AID 686971 | HT-1080 IDH1 knockdown viability, ATP luminescence, 48 h;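 also: 0% = DMSO wells and -100% = cell-free medium wells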
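In this qHTS, HT-1080 cells depleted of IDH1 are exposed for 48 h at 37 °C to compound titrations. Toxicity is scored from CellTiter-Glo luminescence, with DMSO as full viability and medium alone as none.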
ATXN2 expr inh = inhibitors of ATXN2 expression | HEK-293 ATXN2-luciferase reporter, luminescence, 24 h | Potency, µM (doses to about 57 µM), without a hit: top-dose activity change, negative = inhibition, actives largely listed as inhibitors | 360,000 compounds, 0.72% hits; also: % is scaled to controls: 0 for no effect and ±100 for the full control effect; nearly all actives have a fitted effect of over 55% in size
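ATXN2-luciferase reporter cells (luciferase flanked by upstream and downstream ATXN2 gene portions) were treated 24 h at 37 °C with compounds at up to 57 uM. SteadyGlo luminescence gave expression; GF-AFC fluorescence gave viability.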
HT1080NT lethal = kills 2HG-producing HT-1080-NT fibrosarcoma cells | 360,000 compounds, 1.6% hits | HT-1080-NT fibrosarcoma viability, CellTiter-Glo ATP luminescence, 48 h | Potency, µM (top dose mostly 46.1 µM), without a hit: at the top dose activity, negative = less viability, hits mostly cytotoxic;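 also: NT is the 2HG producing partner of a matched IDH1 knockdown line; 0% = DMSO-treated cells and -100% = media-only wells without cells; nearly all actives have a fitted effect of over 55% in size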
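Viability of the 2HG-overproducing fibrosarcoma line after 48 hours of compound exposure at 37 degrees C was determined by luminescence with CellTiter-Glo, and concentration-effect curves were then fitted and categorized.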
* marks the source's active call; other numbers are inactive results; [ ] = dose if it differs, or a comment. Calls follow the shape of the dose curve; as a rule, active = well fitted curve in the direction sought with a large enough effect; inconclusive = small, poorly fitted or top-dose-only effect, or another doubt; inactive = no such curve, though single readings can be large; an effect the other way counts as inactive or inconclusive. Potency is read from the fitted curve at half-maximal effect.

For O=C(Cc1ccc(N2CCNC2=O)cc1)N1CCCC(Nc2cccc(F)c2)C1 (stereo unspecified) the results were TGFb inhibitor inconclusive, ATXN viability inconclusive, HepG2 viability -19.8%, HT1080 IDH1KD tx 5.8µM* and HT1080NT lethal inconclusive.
`COCCNC(=O)c1cc2sc3ccccc3c2s1` gave TGFb inhibitor 11.7%, ATXN viability inactive, HepG2 viability -10.6%, HT1080 IDH1KD tx -3.8%, ATXN2 expr inh 33.9% and HT1080NT lethal -3.2%.
Screening COc1ccc(NC(=O)C2Cc3c(-c4cccc(NC(C)=O)c4)ccnc3O2)cn1 (stereo unspecified) returned TGFb inhibitor inconclusive, ATXN viability inactive, HepG2 viability -9.7%, HT1080 IDH1KD tx inconclusive, ATXN2 expr inh 2.4% and HT1080NT lethal inconclusive.
NC(=O)CSc1oc(-c2cccs2)nc1S(=O)(=O)c1ccc(Br)cc1 was read as TGFb inhibitor -4.5%, ATXN viability inactive, HepG2 viability -1.1% and ATXN2 expr inh 8.9%.
For COc1ccc(N2C(=O)CC(Nc3ccc(C(=O)O)cc3)C2=O)cc1OC (stereo unspecified) the results were TGFb inhibitor 6.1%, HepG2 viability 4.5%, HT1080 IDH1KD tx 10.3%, ATXN2 expr inh -14.0% and HT1080NT lethal -0.6%.
For O=C(Nc1ccc(Cl)cc1)N1CCCN(Cc2ccccc2F)C1 the results were TGFb inhibitor 7.4%, ATXN viability inactive, HepG2 viability -53.9%, HT1080 IDH1KD tx 12.6µM*, ATXN2 expr inh -21.3% and HT1080NT lethal inconclusive.
CCCS(=O)(=O)c1c(S(=O)(=O)CCC)c2c(C)cccn2c1C(N)=O was read as TGFb inhibitor -1.5%, ATXN viability inactive, HepG2 viability -12.0%, HT1080 IDH1KD tx 1.6%, ATXN2 expr inh -2.9% and HT1080NT lethal -3.6%.
For CCCCC(=O)Nc1nnc(SCC(=O)NC2CCCC2)s1 the results were TGFb inhibitor -9.0%, ATXN viability inactive, HepG2 viability -8.3%, HT1080 IDH1KD tx 4.1%, ATXN2 expr inh 0.0% and HT1080NT lethal 19.0%.
For Cc1nn(-c2ccccc2)c(C)c1/C=N/NC(=O)CSc1nc2ccccc2c(=O)n1-c1ccc(Br)cc1 the results were TGFb inhibitor inconclusive, HepG2 viability -40.6%, HT1080 IDH1KD tx 13µM*, ATXN2 expr inh inconclusive and HT1080NT lethal 20.6µM*.
COCc1c(C(=O)N2CCN(C3CCCC3)CC2)cnn1-c1ncc2c(n1)-c1ccccc1CCC2 was read as ATXN viability inactive.
Screening Oc1ccc(O)c(Cc2nc3ccccc3s2)c1 returned TGFb inhibitor inconclusive, ATXN viability inactive, HepG2 viability -10.6%, HT1080 IDH1KD tx 16.4µM*, ATXN2 expr inh 5.2% and HT1080NT lethal inconclusive.
`COc1ccc(Nc2nc3ccccc3n2C)cc1` gave TGFb inhibitor -4.4%, ATXN viability inactive, HepG2 viability -1.1%, HT1080 IDH1KD tx -23.7%, ATXN2 expr inh 54.0% and HT1080NT lethal 4.7%.
Screening COc1ccc(N2CC(NC(=O)CCCc3ccccc3)CC2=O)cc1 (stereo unspecified) returned TGFb inhibitor 0.0% and HepG2 viability -7.9%.
CC(=O)Oc1ccc(N2C(=O)C3C(C2=O)C(C(=O)c2ccc(Cl)cc2)N2CCCC32)cc1 (stereo unspecified) was read as TGFb inhibitor inconclusive, ATXN viability inactive, HepG2 viability -28.5%, HT1080 IDH1KD tx 23.1µM*, ATXN2 expr inh inconclusive and HT1080NT lethal inconclusive.
CCN(CC)c1ccc(/C=N/Nc2nc3ccccc3[nH]2)cc1 was read as TGFb inhibitor 3.5%, ATXN viability 5.62µM*, HepG2 viability -2.2%, HT1080 IDH1KD tx inconclusive and HT1080NT lethal inconclusive.
`COc1cccc(/C=N/NC(=O)c2cc3c(OC)cccc3[nH]2)c1OC` gave TGFb inhibitor inconclusive, ATXN viability inactive, HepG2 viability -44.1%, HT1080 IDH1KD tx 14.5%, ATXN2 expr inh 8.7% and HT1080NT lethal 3.9%.
For Cc1cc(C2(c3ccc(O)c(C)c3)C(=O)Nc3ccccc32)ccc1O the results were TGFb inhibitor -20.6%, ATXN viability inconclusive, HepG2 viability -111.4%, HT1080 IDH1KD tx -11.9%[9.24 µM], ATXN2 expr inh inconclusive and HT1080NT lethal 18.4µM*.
Screening Cc1ccc2nc(SCC(=O)N3CCOc4ccc(CN5C[C@@H](C)O[C@@H](C)C5)cc4C3)[nH]c2c1 returned ATXN viability inactive.
For Cc1nc(CSc2nc3[nH]ncc3c(=O)n2-c2ccccc2)cs1 the results were TGFb inhibitor -18.0%, ATXN viability inactive, HepG2 viability -10.6%, HT1080 IDH1KD tx -17.1%, ATXN2 expr inh -8.0% and HT1080NT lethal -6.2%.
NC(Cc1ccc(Cl)cc1)c1csc(Nc2ccc(C(F)(F)F)cn2)n1 (stereo unspecified) was read as TGFb inhibitor inconclusive, ATXN viability 31.6µM*, HepG2 viability -97.5%, HT1080 IDH1KD tx inconclusive, ATXN2 expr inh -22.5% and HT1080NT lethal inconclusive.
For Cc1cc(C)c2c(N)c3cccc(C)c3nc2n1 the results were TGFb inhibitor inconclusive, HepG2 viability 26.2%, HT1080 IDH1KD tx 9.2µM*, ATXN2 expr inh 13.4µM* and HT1080NT lethal 10.3µM*.
For CCOc1ccc(NCc2cccn2-c2nnc(N3CCC(C(=O)NCCCN4CCCCC4CC)CC3)s2)cc1 (stereo unspecified) the results were TGFb inhibitor -19.7%, HepG2 viability 14.1µM*, HT1080 IDH1KD tx -19.2% and HT1080NT lethal -23.6%.
For COc1ccc(-n2nc(C(=O)Nc3cc(OC)c(OC)c(OC)c3)c(=O)n(C)c2=O)cc1 the results were TGFb inhibitor -2.5% and HepG2 viability -13.0%.
For CSc1ncccc1C(=O)N1CCc2nnc(C(NC(=O)c3ccoc3)C(C)C)n2CC1 (stereo unspecified) the results were ATXN viability inactive.
For S=C(NN=C(c1ccccc1)c1ccccn1)N(Cc1ccccn1)Cc1ccccn1 the results were TGFb inhibitor inconclusive, HepG2 viability -85.3%, HT1080 IDH1KD tx 8.2µM*, ATXN2 expr inh 0.891µM* and HT1080NT lethal 16.4µM*.
